# Results: PubChem BioAssay
# Values joined by “and” are separate entries in the source; they are usually repeats but may differ in a detail not shown here. Equal entries are not always repeated. Results filed as inconclusive are left out. Active and inactive are the calls of the source.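 Rule for the calls, unless noted: active = compounds whose cell count with miR-34 switched on is under 0.7 times the count with it off; inactive = the rest.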
# Test: growth inhibition of DIPG cells – cell-based, MIPE5.0 library, qHTS (AID 1347068; cut-off not given, nearly all actives have IC50 up to about 30 µM;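 for IC50: cells exposed to compound for 48 hours before viability readout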)
# Details: SU-DIPG-XXV viability
SMILES,outcome,IC50
CCC(=O)NCC[C@@H]1CCc2ccc3c(c21)CCO3,inactive,–
C=C1CC[C@@H]2[C@](C)(CO)[C@H](O)CC[C@@]2(C)[C@@H]1C/C=C1/C(=O)OC[C@H]1O,–,20.9 µM (active)
C[C@@H]1[C@H](O)[C@@H](C)/C=C/C=C/C=C/C=C/C=C/C=C/C=C/[C@H](O[C@@H]2O[C@H](C)[C@@H](O)[C@H](N)[C@@H]2O)C[C@@H]2O[C@](O)(C[C@@H](O)C[C@@H](O)[C@H](O)CC[C@@H](O)C[C@@H](O)CC(=O)O[C@H]1C)C[C@H](O)[C@H]2C(=O)O,inactive,–
CC(C)(S)[C@@H](N)C(=O)O,inactive,–
CC1(C)[C@@H](O)CC[C@]2(C)[C@H]3C(=O)C=C4[C@@H]5C[C@@](C)(C(=O)O)CC[C@]5(C)CC[C@@]4(C)[C@]3(C)CC[C@@H]12,inactive,–
CN[C@H](CC(C)C)C(=O)N[C@H]1C(=O)N[C@@H](CC(N)=O)C(=O)N[C@H]2C(=O)N[C@H]3C(=O)N[C@H](C(=O)N[C@H](C(=O)O)c4cc(O)cc(O)c4-c4cc3ccc4O)[C@H](O)c3ccc(c(Cl)c3)Oc3cc2cc(c3O[C@@H]2O[C@H](CO)[C@@H](O)[C@H](O)[C@H]2O[C@H]2C[C@](C)(N)[C@H](O)[C@H](C)O2)Oc2ccc(cc2Cl)[C@H]1O,inactive,–
CCC[C@@H]1C[C@@H](C(=O)N[C@@H]([C@H]2O[C@H](SC)[C@H](O)[C@@H](O)[C@H]2O)[C@H](C)Cl)N(C)C1,inactive,–
CC(C)(O)CC[C@@H](O)[C@](C)(O)[C@H]1CC[C@@]2(O)C3=CC(=O)[C@@H]4C[C@@H](O)[C@@H](O)C[C@]4(C)[C@H]3CC[C@]12C,inactive,–
C=C(C)[C@@H]1CC[C@]2(C(=O)O)CC[C@]3(C)[C@H](CC[C@@H]4[C@@]5(C)CC[C@H](O)C(C)(C)[C@@H]5CC[C@]43C)[C@@H]12,inactive,–
COc1cc([C@@H]2c3cc4c(cc3[C@H](O)[C@H]3COC(=O)[C@@H]23)OCO4)cc(OC)c1OC,–,0.934 µM (active)
Nc1ccn([C@@H]2O[C@H](CO)[C@@H](O)[C@H]2O)c(=O)n1,inactive,–
COc1ccc([C@@H]2CC(=O)c3c(O)cc(O[C@@H]4O[C@H](CO[C@@H]5O[C@@H](C)[C@H](O)[C@@H](O)[C@H]5O)[C@@H](O)[C@H](O)[C@H]4O)cc3O2)cc1O,inactive,–
COc1ccc(-c2cc(=O)c3c(O)cc(O[C@@H]4O[C@H](CO[C@@H]5O[C@@H](C)[C@H](O)[C@@H](O)[C@H]5O)[C@@H](O)[C@H](O)[C@H]4O)cc3o2)cc1O,inactive,–
C[C@H](CCC(=O)O)[C@H]1CC[C@H]2[C@@H]3[C@H](O)C[C@@H]4C[C@H](O)CC[C@]4(C)[C@H]3CC[C@]12C,inactive,–

# Test: viability loss with induced miR-34 in A549 – imaging, A549 dox-inducible miR-34, nuclei and caspase counts, primary screen (AID 1347080)
# Details: A549 miR-34 inducible, Hoechst nuclei count, 48 h; hits give low values; cell number ratio, induced over uninduced
row,SMILES,fold change
1,CCC(=O)NCC[C@@H]1CCc2ccc3c(c21)CCO3,0.882 (inactive)
2,C[C@@H]1[C@H](O)[C@@H](C)/C=C/C=C/C=C/C=C/C=C/C=C/C=C/[C@H](O[C@@H]2O[C@H](C)[C@@H](O)[C@H](N)[C@@H]2O)C[C@@H]2O[C@](O)(C[C@@H](O)C[C@@H](O)[C@H](O)CC[C@@H](O)C[C@@H](O)CC(=O)O[C@H]1C)C[C@H](O)[C@H]2C(=O)O,0.894 (inactive)
3,O=C(O)C1=CCCNC1,0.989 (inactive) and 0.96 (inactive)
4,CN[C@H](CC(C)C)C(=O)N[C@H]1C(=O)N[C@@H](CC(N)=O)C(=O)N[C@H]2C(=O)N[C@H]3C(=O)N[C@H](C(=O)N[C@H](C(=O)O)c4cc(O)cc(O)c4-c4cc3ccc4O)[C@H](O)c3ccc(c(Cl)c3)Oc3cc2cc(c3O[C@@H]2O[C@H](CO)[C@@H](O)[C@H](O)[C@H]2O[C@H]2C[C@](C)(N)[C@H](O)[C@H](C)O2)Oc2ccc(cc2Cl)[C@H]1O,0.946 (inactive)
5,CC[C@@]1(O)C[C@H](O[C@H]2C[C@H](N(C)C)[C@H](O[C@H]3C[C@H](O)[C@H](O[C@H]4CCC(=O)[C@H](C)O4)[C@H](C)O3)[C@H](C)O2)c2c(cc3c(c2O)C(=O)c2c(O)cccc2C3=O)[C@H]1C(=O)OC,1.94 (inactive)
6,C[C@H]1O[C@@H](O[C@H]2[C@@H](O)C[C@H](O[C@H]3[C@@H](O)C[C@H](O[C@H]4CC[C@@]5(C)[C@H](CC[C@@H]6[C@@H]5C[C@@H](O)[C@]5(C)[C@@H](C7=CC(=O)OC7)CC[C@]65O)C4)O[C@@H]3C)O[C@@H]2C)C[C@H](O)[C@@H]1O,0.979 (inactive)
7,CCC[C@@H]1C[C@@H](C(=O)N[C@@H]([C@H]2O[C@H](SC)[C@H](O)[C@@H](O)[C@H]2O)[C@H](C)Cl)N(C)C1,0.93 (inactive) and 0.912 (inactive)
8,C[C@H]1C[C@H]2[C@@H]3CCC4=CC(=O)C=C[C@]4(C)[C@@]3(F)[C@@H](O)C[C@]2(C)[C@@]1(O)C(=O)CO,0.813 (inactive)
9,COc1cccc(OC)c1OCCNCC1COc2ccccc2O1 (stereo not given),0.967 (inactive) and 0.92 (inactive)
10,O=C(O)c1cc(=O)c2ccc(Cl)cc2[nH]1,0.965 (inactive)
11,C=C(C)[C@@H]1CC[C@]2(C(=O)O)CC[C@]3(C)[C@H](CC[C@@H]4[C@@]5(C)CC[C@H](O)C(C)(C)[C@@H]5CC[C@]43C)[C@@H]12,0.792 (inactive) and 1.12 (inactive)
12,COc1cc2c(c(OC)c1OC)-c1ccc(OC)c(=O)cc1C(NC(C)=O)CC2 (stereo not given),0.969 (inactive)
13,CC(C)C[C@H]1C(=O)N2CCC[C@H]2[C@]2(O)O[C@](NC(=O)[C@@H]3C=C4c5cccc6[nH]c(Br)c(c56)C[C@H]4N(C)C3)(C(C)C)C(=O)N12,1.36 (inactive) and 1.09 (inactive)
14,O=C(/C=C/c1ccc(O)c(O)c1)O[C@H](Cc1ccc(O)c(O)c1)C(=O)O,0.903 (inactive) and 0.98 (inactive)
15,O=C(O)C1=CCNCC1,1 (inactive) and 0.973 (inactive)
16,CC(=O)[C@H]1CC[C@H]2[C@@H]3CCC4=CC(=O)CC[C@]4(C)[C@H]3CC[C@]12C,1.08 (inactive) and 0.812 (inactive) and 0.853 (inactive)
17,O=C(O)Cc1nn(Cc2ccc(Br)cc2F)c(=O)c2ccccc12,0.972 (inactive)
18,CCC[C@@H]1C[C@@H](C(=O)N[C@@H]([C@H]2O[C@H](SC)[C@H](O)[C@@H](O)[C@H]2O)[C@@H](C)O)N(C)C1,0.837 (inactive)
19,COc1ccc([C@@H]2CC(=O)c3c(O)cc(O[C@@H]4O[C@H](CO[C@@H]5O[C@@H](C)[C@H](O)[C@@H](O)[C@H]5O)[C@@H](O)[C@H](O)[C@H]4O)cc3O2)cc1O,0.851 (inactive)
20,CCCn1c(=O)c2[nH]c(C3CCCC3)nc2n(CCC)c1=O,1.02 (inactive) and 0.942 (inactive)
21,N=c1ccn2c(n1)O[C@H]1[C@H](O)[C@@H](CO)O[C@H]12,1.14 (inactive)
22,COc1cc(NS(C)(=O)=O)ccc1Nc1c2ccccc2nc2ccccc12,0.846 (inactive)
23,C=C1C(=O)O[C@H]2[C@H]1CC/C(C)=C/CC[C@@]1(C)O[C@@H]21,0.99 (inactive)
24,O=C(O)c1cc(=O)c2ccccc2[nH]1,1.09 (inactive) and 0.962 (inactive)
25,O=C(O)c1c2ccccc2cc2ccccc12,0.92 (inactive)
26,C[C@H](CCC(=O)O)[C@H]1CC[C@H]2[C@@H]3[C@H](O)C[C@@H]4C[C@H](O)CC[C@]4(C)[C@H]3CC[C@]12C,0.917 (inactive)
